# PubChem BioAssay
# Values without a mark were called inactive. Some of the results follow. Active and inactive are the calls of the source.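 Rule for the calls, unless noted: active = mean inhibition above a cutoff equal to the average over all tested compounds plus one standard deviation (cut at about 70% in these data); inactive = the rest.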
# Columns and labels:
# [1] = target: Receptor-interacting serine/threonine-protein kinase 2 (Homo sapiens) (UniProt O43353); assay: inhibitors of RIPK2 association with NOD2 – fluorescence, CHO cells, BLA complementation, triplicate, confirmation (AID 624370;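 active = mean inhibition across replicates above a set limit taken from the earlier primary screen, cut at about 21% in these data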;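 note: 0% = DMSO-only wells and the high end = clavulanate BLA-blocked wells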); settings: CCF4 FRET, at 4.98 µM, stronger effect = higher value
# [2] = BLA reporter readout interference – cell-based, CHO-K1 CMV-bla, CCF4 FRET, fluorescence, artefact control for NOD2-RIPK2 interaction inhibitor project, confirmation (AID 624371;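 active = mean inhibition above the low-control mean inhibition plus three low-control SD, cut at about 11% in these data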;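 note: 0% = DMSO only wells and 100% = clavulanate high control wells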); settings: CCF4 FRET ratio, counterscreen, at 4.98 µM, stronger effect = higher value
# [3] = target: Nuclear receptor coactivator 1 (Homo sapiens) (UniProt Q15788); assay: NCOA1 GAL4-fusion reporter inhibition – cell-based, luminescence, quadruplicate, confirmation (AID 588820;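 active = mean inhibition above 46.68%, the untreated control wells mean plus 3 SD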;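 note: 0% = DMSO wells and 100% = gossypol 36 µM treated wells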); settings: HEK293 GAL4-SRC1 luciferase reporter, at 3.6 µM, stronger effect = higher value
# [4] = repression of VP16-driven luciferase reporter – cell-based, luminescence, high throughput, counter-screen for SRC1 inhibitor project (AID 588824; in the data active = inhibition above about 25%); settings: cell-based VP16 transactivation luciferase luminescence; at 3.6 µM; stronger effect = higher value
# [5] = tested on: transactivating tegument protein VP16 (Human herpesvirus 1); assay: compounds suppressing VP16-driven luciferase signal – cell-based, luminescence, single concentration, counter-screen for SRC2 inhibitor project (AID 652007; in the data active = inhibition above about 36%); settings: cell-based VP16 transactivation luciferase reporter, at 8.9 µM, stronger effect = higher value
# [6] = target: Nuclear receptor coactivator 2 (Homo sapiens) (UniProt Q15596); assay: inhibition of GAL4-SRC2 driven luciferase expression – cell-based, luminescence, HEK293, triplicate, confirmation (AID 652008;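 active = mean inhibition above 46.5%, the solvent-only control mean plus 3 SD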;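 note: 0% = DMSO-treated cells and 100% = Gossypol at 36 µM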); settings: HEK293 GAL4-SRC2 luciferase reporter, at 8.9 µM, stronger effect = higher value
# [7] = VP16-driven transactivation reporter suppression – cell-based, luminescence, HEK293, counter-screen for COUP-TFII antagonist project (AID 687007; in the data active = inhibition above about 13%); settings: HEK293 Gal4-VP16 luciferase reporter, at 8.5 µM, stronger effect = higher value
# [8] = target: COUP transcription factor 2 (Homo sapiens) (UniProt P24468); assay: retest of COUP-TFII reporter suppressors – cell-based, luciferase reporter, HEK293, triplicate, confirmation (AID 687008;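 active = mean inhibition over three repeats above a set limit taken from the earlier primary screen, cut at about 38% in these data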;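 note: 100% = cells given the luciferase reporter alone without the COUP-TF2 vector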); settings: HEK293 NGFI-A luciferase reporter, luminescence; at 8.5 µM; stronger effect = higher value
# [9] = StAR promoter reporter inhibitors, counter-screen for LRH-1 inverse agonist project, cell-based, luminescence, high throughput (AID 651611; in the data active = inhibition above about 28%); settings: StAR promoter luciferase reporter counterscreen, at 3.6 µM, stronger effect = higher value
# [10] = target: Nuclear receptor subfamily 5 group A member 2 (Homo sapiens) (UniProt O00482); assay: NR5A2 activity suppression in reporter cells – cell-based, luminescence, confirmation (AID 651613; in the data active = inhibition above about 42%;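 note: HEK293T cells co-transfected with LRH-1 and StAR promoter luciferase reporter; 0% = vehicle wells and 100% = parental cells lacking receptor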); settings: cell-based LRH-1 luciferase reporter, inverse agonism; at 3.6 µM; stronger effect = higher value
# [11] = target: Steroidogenic factor 1 (Homo sapiens) (UniProt Q13285); assay: inverse agonism at SF1 nuclear receptor – cell-based, luminescence, high throughput, counter-screen for LRH-1 inverse agonist project (AID 651614; in the data active = inhibition above about 44%;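 note: cells cotransfected with StAR promoter reporter and SF1 expression vector; 0% = vehicle on cells with receptor and 100% = vehicle on cells lacking receptor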); settings: cell-based SF1 luciferase reporter, at 3.6 µM, stronger effect = higher value
# [12] = compounds suppressing VP16-driven luciferase signal – cell-based, luminescence, high throughput, counter-screen for LRH-1 inverse agonist project (AID 651615; in the data active = inhibition above about 33%); settings: Gal4-VP16 luciferase reporter cells, at 3.6 µM, stronger effect = higher value
# [13] = target: Photoreceptor-specific nuclear receptor (Homo sapiens) (UniProt Q9Y5X4); assay: retest of NR2E3-NCOR disrupting agonists – cell-based, luminescence, CHO-S two-hybrid, confirmation (AID 624378;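 active = average inhibition above a cutoff equal to the mean inhibition of all tested compounds plus one SD, cut at about 70% in these data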;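 note: 0% = DMSO in NR2E3 cells and 100% = DMSO in cells lacking NR2E3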); settings: CHO-S mammalian two-hybrid NR2E3-NCOR, luciferase luminescence; at 3.98 µM; stronger effect = higher value
# [14] = nonselective effects on VP16 transactivation – cell-based, luminescence, CHO-S, high throughput, counter-screen for NR2E3 agonist project, confirmation (AID 624379); settings: CHO-S GAL4-VP16 luciferase reporter, at 3.98 µM, stronger effect = higher value;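 note: 0% = DMSO with VP16-transfected cells and 100% = DMSO with cells lacking VP16; higher means less reporter light so more repression of VP16 activity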
# [15] = target: Galanin receptor type 2 (Homo sapiens) (UniProt O43603); assay: blockers of human galanin receptor 2 – cell-based, confirmation (AID 866; in the data active = inhibition above about 27%;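 note: cells stimulated with galanin at about its EC80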); settings: GALR2-expressing cells, antagonist mode, at 4 µM, stronger effect = higher value
# [16] = nonspecific BLA reporter inhibition – CHO NFAT-bla cells, FRET readout, counter-screen for GALR2 antagonist project, confirmation (AID 867;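 active = inhibition above the mean inhibition across tested compounds plus 3 SD, cut at about 27% in these data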;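 note: 0% = 500 nM thapsigargin stimulated wells and 100% = unstimulated BSA only wells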); settings: beta-lactamase FRET, thapsigargin-stimulated, at 4.2 µM, stronger effect = higher value
# Receptor-interacting serine/threonine-protein kinase 2 (Homo sapiens), sequence (O43353 whole entry, looked up): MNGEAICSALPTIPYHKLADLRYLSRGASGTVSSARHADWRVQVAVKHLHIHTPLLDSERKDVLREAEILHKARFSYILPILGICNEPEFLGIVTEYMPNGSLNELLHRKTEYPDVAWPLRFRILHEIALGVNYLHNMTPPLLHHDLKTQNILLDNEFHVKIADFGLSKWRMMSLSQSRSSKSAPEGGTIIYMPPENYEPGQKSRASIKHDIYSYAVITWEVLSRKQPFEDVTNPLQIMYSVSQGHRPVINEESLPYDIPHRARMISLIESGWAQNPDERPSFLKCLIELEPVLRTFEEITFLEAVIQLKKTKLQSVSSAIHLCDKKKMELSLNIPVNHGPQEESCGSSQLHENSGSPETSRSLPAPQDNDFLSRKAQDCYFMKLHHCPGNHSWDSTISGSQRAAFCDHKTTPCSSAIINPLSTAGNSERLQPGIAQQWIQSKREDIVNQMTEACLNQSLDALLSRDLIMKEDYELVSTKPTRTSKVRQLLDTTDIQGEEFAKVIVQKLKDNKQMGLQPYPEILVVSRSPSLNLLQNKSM
# Photoreceptor-specific nuclear receptor (Homo sapiens), sequence (Q9Y5X4 whole entry, looked up, the tested form may be a part): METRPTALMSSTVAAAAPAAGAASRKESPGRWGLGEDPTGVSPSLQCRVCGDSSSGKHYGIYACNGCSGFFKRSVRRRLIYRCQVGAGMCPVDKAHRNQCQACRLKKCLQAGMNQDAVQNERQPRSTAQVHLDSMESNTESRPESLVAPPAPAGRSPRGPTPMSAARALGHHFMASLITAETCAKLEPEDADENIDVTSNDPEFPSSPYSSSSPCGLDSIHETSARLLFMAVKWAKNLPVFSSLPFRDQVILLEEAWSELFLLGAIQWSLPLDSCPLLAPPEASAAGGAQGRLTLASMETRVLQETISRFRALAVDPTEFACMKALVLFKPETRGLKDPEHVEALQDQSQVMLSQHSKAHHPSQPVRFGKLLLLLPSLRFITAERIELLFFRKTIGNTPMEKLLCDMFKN
# Nuclear receptor coactivator 2 (Homo sapiens), sequence (Q15596 whole entry, looked up, the tested form may be a part): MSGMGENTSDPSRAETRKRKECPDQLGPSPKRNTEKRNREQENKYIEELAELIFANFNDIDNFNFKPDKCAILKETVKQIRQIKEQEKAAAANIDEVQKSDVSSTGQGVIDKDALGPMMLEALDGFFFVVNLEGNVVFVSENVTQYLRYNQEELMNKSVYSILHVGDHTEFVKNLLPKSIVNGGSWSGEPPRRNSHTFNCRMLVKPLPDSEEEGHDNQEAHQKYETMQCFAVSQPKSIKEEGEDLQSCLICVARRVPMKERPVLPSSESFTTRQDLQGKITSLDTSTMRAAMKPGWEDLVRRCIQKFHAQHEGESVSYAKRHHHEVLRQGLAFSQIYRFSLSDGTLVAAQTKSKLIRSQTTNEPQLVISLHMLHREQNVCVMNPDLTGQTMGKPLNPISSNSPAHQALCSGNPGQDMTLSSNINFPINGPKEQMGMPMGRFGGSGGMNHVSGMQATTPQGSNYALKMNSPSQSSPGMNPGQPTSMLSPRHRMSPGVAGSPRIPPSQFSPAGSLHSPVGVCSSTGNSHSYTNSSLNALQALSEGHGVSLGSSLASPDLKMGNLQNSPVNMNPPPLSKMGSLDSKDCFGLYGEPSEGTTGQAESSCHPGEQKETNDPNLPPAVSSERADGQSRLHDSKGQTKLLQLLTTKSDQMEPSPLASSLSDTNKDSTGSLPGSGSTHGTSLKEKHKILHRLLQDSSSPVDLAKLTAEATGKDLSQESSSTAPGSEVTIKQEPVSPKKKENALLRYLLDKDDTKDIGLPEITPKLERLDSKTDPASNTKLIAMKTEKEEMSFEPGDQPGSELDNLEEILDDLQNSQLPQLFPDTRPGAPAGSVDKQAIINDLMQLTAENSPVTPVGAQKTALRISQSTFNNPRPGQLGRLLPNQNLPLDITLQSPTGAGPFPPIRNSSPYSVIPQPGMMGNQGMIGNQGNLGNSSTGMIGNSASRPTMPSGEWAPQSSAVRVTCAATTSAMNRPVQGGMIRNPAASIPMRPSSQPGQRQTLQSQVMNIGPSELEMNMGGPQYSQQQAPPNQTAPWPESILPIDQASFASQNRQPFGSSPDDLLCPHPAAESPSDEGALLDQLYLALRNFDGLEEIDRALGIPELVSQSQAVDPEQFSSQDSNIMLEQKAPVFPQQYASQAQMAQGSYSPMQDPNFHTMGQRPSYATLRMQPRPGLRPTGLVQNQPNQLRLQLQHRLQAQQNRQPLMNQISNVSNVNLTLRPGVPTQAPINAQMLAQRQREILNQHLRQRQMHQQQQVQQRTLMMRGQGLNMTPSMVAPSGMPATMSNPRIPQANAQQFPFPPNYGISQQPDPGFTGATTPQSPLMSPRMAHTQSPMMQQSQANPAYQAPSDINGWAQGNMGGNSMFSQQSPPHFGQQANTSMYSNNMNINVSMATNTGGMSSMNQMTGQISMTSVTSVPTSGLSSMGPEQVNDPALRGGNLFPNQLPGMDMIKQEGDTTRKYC
# Nuclear receptor coactivator 1 (Homo sapiens), sequence (Q15788 whole entry, looked up, the tested form may be a part): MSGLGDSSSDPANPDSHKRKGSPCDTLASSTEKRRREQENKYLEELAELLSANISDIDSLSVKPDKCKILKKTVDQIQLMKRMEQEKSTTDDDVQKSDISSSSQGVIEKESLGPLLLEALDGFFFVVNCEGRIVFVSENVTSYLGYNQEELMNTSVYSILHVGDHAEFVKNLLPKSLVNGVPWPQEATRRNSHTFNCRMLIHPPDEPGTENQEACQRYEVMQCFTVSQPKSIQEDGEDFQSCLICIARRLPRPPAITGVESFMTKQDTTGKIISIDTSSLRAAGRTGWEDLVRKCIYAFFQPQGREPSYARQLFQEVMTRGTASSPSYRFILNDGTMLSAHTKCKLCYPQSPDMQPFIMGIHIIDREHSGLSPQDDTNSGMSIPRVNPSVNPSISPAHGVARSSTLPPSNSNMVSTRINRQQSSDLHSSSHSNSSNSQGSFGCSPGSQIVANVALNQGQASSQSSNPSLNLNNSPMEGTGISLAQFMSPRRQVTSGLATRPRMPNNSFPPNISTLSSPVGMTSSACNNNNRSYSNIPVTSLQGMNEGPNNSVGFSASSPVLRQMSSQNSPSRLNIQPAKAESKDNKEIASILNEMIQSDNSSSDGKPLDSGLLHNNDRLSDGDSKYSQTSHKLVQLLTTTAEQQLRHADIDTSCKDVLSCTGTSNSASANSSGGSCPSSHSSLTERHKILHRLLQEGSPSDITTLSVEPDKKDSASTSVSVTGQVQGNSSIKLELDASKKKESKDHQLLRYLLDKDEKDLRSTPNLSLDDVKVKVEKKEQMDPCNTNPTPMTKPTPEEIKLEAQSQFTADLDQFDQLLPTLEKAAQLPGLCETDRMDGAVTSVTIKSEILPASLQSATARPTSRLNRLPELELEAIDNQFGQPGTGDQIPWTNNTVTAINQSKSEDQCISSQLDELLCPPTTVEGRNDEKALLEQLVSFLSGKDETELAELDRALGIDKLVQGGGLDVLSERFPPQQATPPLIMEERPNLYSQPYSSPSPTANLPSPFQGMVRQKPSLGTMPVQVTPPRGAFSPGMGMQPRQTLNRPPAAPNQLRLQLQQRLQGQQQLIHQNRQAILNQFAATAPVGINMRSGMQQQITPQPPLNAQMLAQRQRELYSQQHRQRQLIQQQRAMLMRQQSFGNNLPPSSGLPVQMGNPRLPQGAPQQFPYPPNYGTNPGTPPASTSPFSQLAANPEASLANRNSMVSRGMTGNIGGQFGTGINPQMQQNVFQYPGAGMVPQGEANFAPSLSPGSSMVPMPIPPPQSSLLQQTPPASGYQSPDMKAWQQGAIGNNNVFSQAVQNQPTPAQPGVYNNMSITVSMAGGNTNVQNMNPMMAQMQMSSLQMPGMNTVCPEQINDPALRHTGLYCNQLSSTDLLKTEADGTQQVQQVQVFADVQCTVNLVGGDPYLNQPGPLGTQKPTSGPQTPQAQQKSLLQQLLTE
# COUP transcription factor 2 (Homo sapiens), sequence (P24468 whole entry, looked up): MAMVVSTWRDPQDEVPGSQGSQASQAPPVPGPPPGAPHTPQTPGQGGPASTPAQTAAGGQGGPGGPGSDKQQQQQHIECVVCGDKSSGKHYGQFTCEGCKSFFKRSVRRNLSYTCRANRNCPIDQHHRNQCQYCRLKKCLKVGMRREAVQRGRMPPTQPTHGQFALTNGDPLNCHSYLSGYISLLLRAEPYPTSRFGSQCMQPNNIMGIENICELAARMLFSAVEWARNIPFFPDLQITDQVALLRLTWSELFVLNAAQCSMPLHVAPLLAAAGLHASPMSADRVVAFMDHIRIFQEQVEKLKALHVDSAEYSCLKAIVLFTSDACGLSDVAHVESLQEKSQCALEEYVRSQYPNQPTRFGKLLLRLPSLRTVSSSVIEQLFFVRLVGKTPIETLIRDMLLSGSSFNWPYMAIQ
# Galanin receptor type 2 (Homo sapiens), sequence (O43603 whole entry, looked up): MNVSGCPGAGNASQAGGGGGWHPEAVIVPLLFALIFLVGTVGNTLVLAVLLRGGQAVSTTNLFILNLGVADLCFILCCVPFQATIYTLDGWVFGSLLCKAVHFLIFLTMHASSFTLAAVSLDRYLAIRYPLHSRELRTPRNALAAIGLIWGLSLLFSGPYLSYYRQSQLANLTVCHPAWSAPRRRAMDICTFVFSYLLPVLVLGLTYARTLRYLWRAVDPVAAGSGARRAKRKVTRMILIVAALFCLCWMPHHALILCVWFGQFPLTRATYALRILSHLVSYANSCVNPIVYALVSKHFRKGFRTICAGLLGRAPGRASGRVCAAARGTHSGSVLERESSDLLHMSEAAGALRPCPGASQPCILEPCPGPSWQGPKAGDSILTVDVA
smiles,measurement,setting,value
CN1CCN(/N=C/c2ccc(-c3ccc([N+](=O)[O-])cc3)o2)CC1,inhibition,[1],17.4%
same,inhibition,[2],23.5% (active)
Cc1cc(NC(=O)Cc2ccccc2)c2ccccc2n1,inhibition,[3],11.1%
same,inhibition,[4],36.5% (active)
same,inhibition,[5],9.96%
same,inhibition,[6],24.6%
Cc1cccc(-n2ncc(Cl)c(Cl)c2=O)c1,inhibition,[1],31.5% (active)
same,inhibition,[2],2.52%
O=C1C(=O)N(CC2COc3ccccc3O2)c2ccccc21 (centres undefined),inhibition,[1],-7.75%
same,inhibition,[2],-10.2%
C=CCNc1ncnc2ccc(Br)cc12,inhibition,[3],30.3%
same,inhibition,[4],21%
same,inhibition,[5],1.3%
same,inhibition,[6],42.1%
same,inhibition,[7],9.27%
same,inhibition,[8],22.7%
CC(=O)Nc1ccc(C=Cc2ccc([N+](=O)[O-])cc2)cc1,inhibition,[1],21.3% (active)
same,inhibition,[2],33.9% (active)
Cc1cc(Nc2cccc(Cl)c2)nc(NCc2ccccc2)n1,inhibition,[3],-6.91%
same,inhibition,[4],12.4%
same,inhibition,[5],-3.2%
same,inhibition,[6],13.1%
COc1ccc2c(=O)cc(-c3ccncc3)oc2c1OC,inhibition,[3],43.9%
same,inhibition,[4],19.3%
same,inhibition,[5],-15.8%
same,inhibition,[6],41.5%
CCN(CC)CC(C)(C)C(=O)/C=C/c1ccc(/C=C/C(=O)C(C)(C)CN(CC)CC)cc1,inhibition,[4],84.5% (active)
same,inhibition,[9],84.9% (active)
same,inhibition,[10],99.6% (active)
same,inhibition,[11],95.1% (active)
same,inhibition,[12],88.8% (active)
O=[N+]([O-])/C=C/c1ccc2c(ccn2Cc2ccccc2)c1,inhibition,[1],83.3% (active)
same,inhibition,[2],7.27%
COc1ccc2c(c1OC)C(=O)OC2Nc1nc(-c2ccccc2)cs1 (centres undefined),inhibition,[1],10.3%
same,inhibition,[2],6.11%
c1cn(-c2ncnc3sc4c(c23)CCCC4)cn1,inhibition,[3],11.4%
same,inhibition,[4],7.19%
same,inhibition,[5],-1.75%
same,inhibition,[6],-4.88%
COc1ccc(CNc2ncc(-c3ccc(F)cc3)n2C)c2ccccc12,inhibition,[3],41.3%
same,inhibition,[4],-14.1%
same,inhibition,[5],24.8%
same,inhibition,[6],94.5% (active)
O=C(Cc1csc(Nc2nc(=S)[nH]c3ccccc23)n1)NCCCN1CCN(c2cccc(Cl)c2)CC1,inhibition,[1],38% (active)
same,inhibition,[2],55.8% (active)
O=[N+]([O-])c1ccc(NS(=O)(=O)c2ccccc2)c(Cl)c1,inhibition,[13],77.9% (active)
same,inhibition,[14],43.9%
CCCOc1ccccc1C1CC(=O)Nc2cc3c(cc21)OCO3 (centres undefined),inhibition,[13],28.9%
same,inhibition,[14],26.1%
Clc1ccc(-n2nnnc2-c2cnc(-c3ccccn3)nc2-c2cccs2)cc1,inhibition,[13],24.1%
same,inhibition,[14],-8.49%
N#Cc1cccc(NC(=O)COC(=O)c2ccccc2C(=O)c2ccc(Cl)c([N+](=O)[O-])c2)c1,inhibition,[15],63.2% (active)
same,inhibition,[16],37.4% (active)
same,inhibition,[1],56.2% (active)
same,inhibition,[2],11.9% (active)
O=C1CC(C(F)(F)C(F)(F)C(F)(F)C(F)(F)F)=Nc2ccccc2N1,inhibition,[1],-1.13%
same,inhibition,[2],0.83%
CCCNc1ncnc2sc(C)c(C)c12,inhibition,[13],27.8%
same,inhibition,[14],29.6%
CCC(C)C(N=C1NS(=O)(=O)c2ccccc21)C(=O)N1CCC(C)CC1 (centres undefined),inhibition,[13],41%
same,inhibition,[14],-4.13%
COC(=O)c1sccc1NC(=O)CSc1ccccc1NS(=O)(=O)c1cc(Cl)ccc1Cl,inhibition,[13],84% (active)
same,inhibition,[14],74.7% (active)
Cc1cccc(NS(=O)(=O)c2ccc(-c3cnc(C4CC4)o3)cc2)c1,inhibition,[13],53.5%
same,inhibition,[14],37.9%
CC(=O)c1c(C)[nH]c(C(=O)COC(=O)c2cccc(S(=O)(=O)N(C)c3ccccc3)c2)c1C,inhibition,[13],23.8%
same,inhibition,[14],73.4% (active)
CCOC(=O)N1CCN(C(=O)c2ccc(S(=O)(=O)Nc3cccc(C(F)(F)F)c3)cc2)CC1,inhibition,[13],65.8%
same,inhibition,[14],47.3%
Cc1cccc2sc(N(CCCN(C)C)C(=O)CCS(=O)(=O)c3ccccc3)nc12,inhibition,[1],25.4% (active)
same,inhibition,[2],7%
same,inhibition,[5],12%
same,inhibition,[6],32.5%
c1ccc(C2c3[nH]c4ccccc4c3CCN2Cc2cccn2-c2cccnc2)nc1 (centres undefined),inhibition,[13],-1.67%
same,inhibition,[14],-5.76%
CCOc1ccc(S(=O)(=O)N2CCCCCC2)c2ccccc12,inhibition,[13],50.4%
same,inhibition,[14],-4.92%
OC(c1ccc(Cl)cc1)c1ncc(-c2ccc(Cl)cc2)[nH]1 (centres undefined),inhibition,[13],79.4% (active)
same,inhibition,[14],58.9%
Oc1ccc(Br)cc1/C=N/Nc1ccccn1,inhibition,[13],99.3% (active)
same,inhibition,[14],61%
CSc1nsc(SC)c1NC(=O)OC1CCCCC1,inhibition,[13],-5.88%
same,inhibition,[14],-17.6%
CCCc1cc(=O)[nH]c(SCC(=O)Nc2sc3c(c2C#N)CCCC3)n1,inhibition,[13],15.4%
same,inhibition,[14],41.8%
Cc1cc2nc(-c3ccc(Cl)cc3)c(Cc3cccc(F)c3)n2c(C)c1Br,inhibition,[13],36.1%
same,inhibition,[14],-25.9%
Cc1ccc(S(=O)(=O)N2[C@@H](c3ccc(Br)cc3)C(C(=O)O)=C[C@H]2CC2CCCC2)cc1,inhibition,[13],26.2%
same,inhibition,[14],26.5%
